The text below walks through data of PubChem BioAssay AID411 (National Center for Advancing Translational Sciences (NCATS), 2006).

Screen size: about 72,000 compounds; about 1,600 (2.2%) were called active. The entries come from a sample that favours actives as a whole. A call without a number means that no potency is given here. Unmarked numbers belong to inactive results. Calls come from the whole dose curve; as a rule, active = well fitted inhibition curve with a large enough effect; inconclusive = small, poorly fitted or top-dose-only effect; inactive = flat fitted curve, though single readings scatter.
Potency is the fitted concentration of half-maximal effect.

Luciferin 4-monooxygenase (Photinus pyralis), sequence (P08659 whole entry, looked up): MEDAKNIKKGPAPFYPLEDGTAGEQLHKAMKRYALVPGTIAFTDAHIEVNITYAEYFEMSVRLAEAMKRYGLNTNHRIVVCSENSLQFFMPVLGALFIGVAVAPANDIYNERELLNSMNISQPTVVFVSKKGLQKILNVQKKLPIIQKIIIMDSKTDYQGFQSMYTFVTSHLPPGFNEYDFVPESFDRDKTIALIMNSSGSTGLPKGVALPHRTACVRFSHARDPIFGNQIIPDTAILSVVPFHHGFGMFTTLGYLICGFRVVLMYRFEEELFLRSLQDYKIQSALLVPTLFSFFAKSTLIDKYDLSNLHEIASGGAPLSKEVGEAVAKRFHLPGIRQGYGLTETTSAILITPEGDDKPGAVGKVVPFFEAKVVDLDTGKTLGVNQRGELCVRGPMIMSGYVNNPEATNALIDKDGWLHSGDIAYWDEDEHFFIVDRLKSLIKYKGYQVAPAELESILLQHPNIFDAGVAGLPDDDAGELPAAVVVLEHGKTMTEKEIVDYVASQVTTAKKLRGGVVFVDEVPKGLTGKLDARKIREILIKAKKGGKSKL

The experiment concerns the target Luciferin 4-monooxygenase (Photinus pyralis) (UniProt P08659). The experiment can be described thus: qHTS Assay for Inhibitors of Firefly Luciferase. Note: nearly all actives have a fitted effect of over 40% in size. To be noted: purified firefly luciferase, luminescence, 8 min; series mostly up to 57.1 µM. Summed up:
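Firefly luciferase (PKLight detection mix) with 10 uM ATP in pH 7.2 imidazole buffer (KCl, MgCl2, Tween 20, BSA). Compounds tested across a concentration series (qHTS). Luminescence read after 8 min at ambient temperature.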
Background: In qHTS, concentration-response curves come from the screen itself.
On to `CN1CCN(CC(=O)Nc2sc3c(c2C#N)CCC(C(C)(C)C)C3)CC1` (configuration not stated), for which the Potency entry was “inactive”. Take `COC(=O)c1sc(NC(=O)c2ccc(OC)cc2OC)nc1C`: the Potency was 0.0794 µM (active). As for `CCCCN(C)C(=O)C1CCN(Cc2ccccn2)CC1`, the Potency result was “inactive”. Take `COc1cccc(-c2nc3n(n2)C(c2ccccc2Cl)C(C(N)=O)=C(C)N3)c1` (configuration not stated): the Potency entry is “inactive”. For the compound `O=C(c1ccc2c(c1)OCCO2)C1CCN(S(=O)(=O)c2cccc(F)c2)CC1`, the Potency entry was “inactive”.

`CCC(=O)Oc1cccc(C(=O)Nc2ccc(-c3nnc(-c4ccco4)o3)cc2)c1`: the Potency entry is “inactive”. As to `CCOC(=O)C1C(=O)NC(N2CCN(c3ccccc3)CC2)=NC1c1ccco1` (configuration not stated), the Potency entry is “inactive”. In the case of `CC1CCCN(c2ccc(C(=O)NCCc3ccccc3)cn2)C1` (configuration not stated), the Potency is 15.8 µM (active).

As to `COC(=O)c1ccc(NC(=O)c2ccco2)cc1`, the Potency is 20 µM (active). In the case of `Cc1cc(C)c2c(c1)cc(C)c1nnc(SCC(=O)Nc3cc(C)on3)n12`, the Potency result was “inactive”.

Turning to `CCOc1nc(-c2ccc(OC)cc2)ccc1-c1noc(-c2cc(OC)c(OC)c(OC)c2)n1`, the Potency entry was “inactive”. `CCN(C(=O)CSc1ncn[nH]1)c1cccc2ccccc12`: the Potency entry was “inactive”. Consider `CC(=O)c1nc(N2C(=O)C3CC=C(C)CC3C2=O)sc1C` (configuration not stated), for which the Potency result is “inactive”.

For the compound `Cc1nn(C(=O)c2ccoc2C)c(N)c1-c1ccccc1`, the Potency is 25.1 µM (active). Same read-out and setting: to `CCOC(=O)C1CCN(C(c2cc3cc(C)cc(C)c3[nH]c2=O)c2nnnn2C2CCCCC2)CC1` (configuration not stated) belongs “inactive”. Still for that read-out and setting: to `CC(C)CNC(=O)c1cc(-c2ccc(Br)cc2)on1` belongs “inactive”. As for `CCCC(=O)N1c2ccc(-c3csc(N)n3)cc2CC1C` (configuration not stated), the Potency is 12.6 µM (active). Same read-out and setting: to `CN(C)/C=C1/C(=O)Nc2ccccc21` belongs “inactive”. Consider `CCOc1ccc(-c2nnn(CC(=O)N3CCN(c4ccc(OC)cc4)CC3)n2)cc1OCC`, for which the Potency entry was “inactive”. For `CN1CCN(S(=O)(=O)c2ccc(NC(=O)C3CCCO3)cc2)CC1` (configuration not stated), the Potency result is “inactive”.

Turning to `COc1ccc(-c2noc(-c3cccc(OC)c3OC)n2)cc1OC`, the Potency is 6.31 µM (active). On to `O=C1C(c2ccccn2)=[N+]([O-])c2ccccc21`, for which the Potency result is “inactive”. Turning to `O=c1oc2cc(O)ccc2cc1-c1ccc(F)cc1`, the Potency result is “inactive”. On to `O=C(NCc1cccnc1)c1cn(-c2ccccc2)nc1-c1cccs1`, for which the Potency was 10 µM (active). `Cn1c(=NC(=O)CSCC(=O)N2CCOCC2)sc2ccccc21`: the Potency result was “inactive”. For the compound `ClC(Cl)(Cl)C(N1CCN(c2ccccc2)CC1)N1CCN(c2ccccc2)CC1`, the activity change, negative = inhibition was 2.2% [at 11.4 µM]. As for `COc1ccc(N2CCN(C(=O)CSc3ncnc4c3cnn4-c3ccc(OC)cc3)CC2)cc1`, the Potency result was “inactive”.

As to `Cc1ccsc1C(=O)OCC(=O)c1cc2ccccc2o1`, the Potency entry was “inactive”.

For the compound `COc1ccccc1C(=O)n1nc(-c2ccccc2)nc1N`, the Potency result was “inactive”. With `Cn1c(=NC(=O)c2cnccn2)sc2ccccc21`, the Potency was 12.6 µM (active). For the compound `COc1ccc(C(=O)Nc2nncs2)c(OC)c1`, the Potency entry is “inactive”. The same measure, in the same setting: to `Cc1cnc(NC(=O)CSc2nnc(-c3ccc(Cl)cc3Cl)n2N)s1` belongs “inactive”; to `COc1ccc(CCn2c(NCCCN3CCOCC3)nc3c2c(=O)[nH]c(=O)n3C)cc1`, “inactive”; to `c1ccc2[nH]c(-c3nc4ccccc4[nH]3)nc2c1`, 2.51 µM (active). For `C=CCSc1nc2ccccc2[nH]1`, the Potency result was “inactive”. In the case of `COc1cc(-c2nc(-c3ccncc3)no2)cc(OC)c1OC`, the Potency entry is “inactive”. Take `CC(=O)/C(C)=N\O`: the Potency entry is “inactive”. As to `O=S(=O)(O)c1nc2ccccc2n1Cc1ccc(Cl)cc1Cl`, the Potency result is “inactive”. For `O=C(c1cn(-c2ccccc2)nc1-c1cccnc1)N1CCCCC1`, the Potency entry was “inactive”.

As for `COc1ccc(C(=O)Cn2nnc(-c3ccc(N4CCOCC4)cc3)n2)cc1OC`, the Potency was 10 µM (active). On to `O=C(c1ccc(F)cc1)C1CCN(CCCCc2ccccc2)CC1`, for which the Potency entry was “inactive”. Same read-out and setting: to `CN1C(=O)c2ccccc2C(C(=O)NCCCN2CCCC2)C1c1c[nH]c2ccccc12` (configuration not stated) belongs “inactive”; to `O=C1CCC(C(=O)Nc2ccc(OC(F)F)cc2)N1` (configuration not stated), “inactive”; to `Cc1nn2c3cc(N4CCOCC4)ccc3nc2c2ccccc12`, 2 µM (active). On the same count and under the same terms, to `O=S(=O)(Nc1ccccn1)c1ccc(Oc2ccccc2)cc1` belongs “inactive”.

In the case of `CC(c1nnc(SCC(=O)Nc2sccc2C#N)n1-c1ccc(Cl)cc1)N(C)C` (configuration not stated), the Potency result is “inactive”. Consider `COC(=O)c1cn(-c2ccccc2)nc1-c1cccnc1`, for which the Potency result was “inactive”. With `CCOC(=O)c1cc2sccc2n1Cc1ccc(C#N)cc1`, the Potency result is “inactive”. `COc1ccc(N(C(=O)c2cccnc2)S(=O)(=O)c2ccc3c(c2)n(C)c(=O)n3C)cc1`: the Potency result was “inactive”. `Cc1nc2cnc(N3CCN(C)CC3)nc2n(CCC#N)c1=O`: the activity change, negative = inhibition is 0.64% [at 11.4 µM]. In the case of `O=C(c1ccc([N+](=O)[O-])cc1)[C@@H](Br)[C@@H](Br)c1ccnc2ccccc12`, the activity change, negative = inhibition was -0.655% [at 11.4 µM]. For `COc1ccc(Cc2nnnn2CC(=O)O)cc1`, the Potency result is “inactive”. Turning to `COc1ccc2[nH]c3ccc(OC)cc3c2c1`, the Potency is 20 µM (active). As to `COc1ccc(NC2CC(=O)N(C)C2=O)cc1` (configuration not stated), the Potency entry is “inactive”. For the compound `CCc1nc2ccccc2n(CCOCCOCCn2c(=O)c(CC)nc3ccccc32)c1=O`, the Potency result is “inactive”. Consider `O=C(Nc1ccccc1C(F)(F)F)c1cc(-c2ccc(O)cc2)on1`, for which the Potency result was “inactive”. On to `CCOc1ccc(-c2nnc(-c3ccco3)o2)cc1`, for which the Potency is 7.94 µM (active). Regarding `Cn1nnc(NC(=O)CSc2ncn[nH]2)n1`, the Potency entry is “inactive”. Still for that read-out and setting: to `C[C@@H]1C[C@H]2[C@@H]3C[C@H](F)C4=CC(=O)C=C[C@@]4(C)[C@]3(F)[C@H](O)C[C@]2(C)[C@@]1(O)C(=O)CO` belongs “inactive”; to `C=CCn1c(SCc2nnc(-c3ccccc3)o2)nnc1C(O)c1ccccc1` (configuration not stated), “inactive”. Turning to `CCN(Cc1ccncc1)C(=O)[C@@H](CO)c1ccccc1`, the Potency entry is “inactive”. Consider `CCCn1c(SCC(=O)Nc2c(C)cccc2C)nnc1C(C)C`, for which the Potency result is “inactive”. As for `COCCNc1ncnc2ccc(-c3cccnc3)cc12`, the activity change, negative = inhibition is -1.48% [at 2.29 µM]. Take `Cc1ccc2cc3cc(C(=O)N4CCCCCC4)oc3nc2c1`: the Potency is 7.94 µM (active). As to `CCN1C(=O)c2cccc3c(N)ccc1c23`, the Potency result is “inactive”. Still for that read-out and setting: to `O=C1c2cccnc2C(Nc2ccc(S(=O)(=O)N3CCCCCC3)cc2)N1Cc1ccccc1` (configuration not stated) belongs “inactive”; to `O=C(NCCc1ccc2c(c1)OCCO2)c1cc2ccccc2o1`, “inactive”.
